In ChEMBL document CHEMBL1157539, “Thousands of chemical starting points for antimalarial lead identification” (Nature, 2010):

These compounds were tested on HepG2 (assay: GSK_TCMDC: Percent inhibition of human HepG2 cell line. Test compounds present at 10uM.).
Type: functional

SMILES | Inhibition [%]
CC(C)C(NC(=O)Cc1cccc2ccccc12)C(=O)Nc1cccc(C#N)c1 (centres undefined) | 0
COc1ccc2nccc([C@@H](O)CN3CCC(NC(=O)C(c4cc5ccccc5o4)N4CCN(c5ccccc5OC)CC4)CC3)c2c1 (some centres undefined) | 14
CCN(CC)CCCC(C)Nc1c2cc(OC)ccc2nc2cc(Cl)c([N+](=O)[O-])cc12 (centres undefined) | 12
O=C(Nc1cc(Cl)ccc1-n1cncn1)C1(c2ccccc2)CC1 | 3
Cc1cc(NC(=O)NCCN2CCC(NS(=O)(=O)c3ccc(Br)cc3)C2)c2ccccc2n1.O=C(O)C(F)(F)F (centres undefined) | 9
Cn1nccc1C(=O)NCCNCc1ccc(-c2cccc(-c3nc4cc(C(F)(F)F)ccc4[nH]3)c2)cc1.O=C(O)C(F)(F)F | 51
O=C(Nc1ccc(Cl)cc1)Nc1ccc(-c2cccc(-c3nc4cc(F)ccc4[nH]3)c2)cc1 | 74
CC1CN(Cc2cccc(-c3ccc(-c4nc5cc(F)ccc5[nH]4)cc3)c2)CC(C)O1.O=C(O)C(F)(F)F (centres undefined) | 45
CN(C)c1ccc(-c2csc(C(=O)NC3CCN(Cc4ccc(C(C)(C)C)cc4)C3)c2)cc1.O=C(O)C(F)(F)F (centres undefined) | 26
